Inconclusive results are not listed. Values without a mark were called inactive. The source made the active and inactive calls. Calls come from the whole dose curve; as a rule, active = well fitted inhibition curve with a large enough effect in the repeat runs; inconclusive = weak or mixed curves; inactive = flat fitted curve, though single readings scatter.
% is set by controls: 0 for no effect and ±100 for the full control effect; potency is the fitted concentration of half-maximal effect.

For this assay, the target named is Cytochrome P450 2D6 (Homo sapiens) (UniProt P10635). The experiment in a line: Cytochrome P450 family 2 subfamily D member 6 (CYP2D6) small molecule antagonists: luciferase biochemical (cell-free) qHTS assay (AID 1645840). Note: nearly all actives have a fitted effect of over 55% in size. The following applies: P450-Glo CYP2D6 enzyme, luciferin luminescence, 1 h; series mostly up to 57.4 µM; activity change, negative = inhibition: at the top concentration. The method in brief: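 P450-Glo CYP2D6 system: proluciferin substrate converted by enzyme to luciferin, read by luminescence proportional to activity. Enzyme-substrate mix with compound 10 min at room temperature, then NADPH regeneration 1 h before detection reagent.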
Chain of Cytochrome P450 2D6 (Homo sapiens) (P10635 whole entry, looked up): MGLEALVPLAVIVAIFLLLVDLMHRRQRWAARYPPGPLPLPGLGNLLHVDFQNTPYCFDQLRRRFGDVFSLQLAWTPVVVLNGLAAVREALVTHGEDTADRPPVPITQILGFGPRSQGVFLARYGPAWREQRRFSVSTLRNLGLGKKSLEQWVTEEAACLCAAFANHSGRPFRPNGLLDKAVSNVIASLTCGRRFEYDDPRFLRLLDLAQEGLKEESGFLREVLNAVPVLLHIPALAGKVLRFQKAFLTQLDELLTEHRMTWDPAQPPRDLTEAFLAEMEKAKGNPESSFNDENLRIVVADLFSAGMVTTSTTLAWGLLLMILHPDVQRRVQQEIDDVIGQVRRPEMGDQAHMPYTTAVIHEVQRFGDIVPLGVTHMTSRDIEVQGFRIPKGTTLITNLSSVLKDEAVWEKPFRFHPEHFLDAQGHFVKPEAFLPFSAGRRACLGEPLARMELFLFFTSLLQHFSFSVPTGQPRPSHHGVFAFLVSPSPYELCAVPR
Regarding `O=C(O)CCNc1cc(N2CCc3ccccc3CC2)nc(-c2ccccn2)n1`, the activity change, negative = inhibition is 10.8% [at 11.5 µM].

As to `CN(C)CCN(Cc1ccc(Cl)cc1)c1ccccn1`, the Potency is 0.0692 µM (active).

Regarding `COc1ccc(-c2ccc3ncc4c(c3c2)n(-c2ccc(N3CCNCC3)c(C(F)(F)F)c2)c(=O)n4C)cn1`, the “activity change, negative = inhibition” value was -4.05%.

As for `COc1ccc(-c2nc3ccc(C4=NNC(=O)CC4C)cc3[nH]2)cc1` (stereo not given), the “activity change, negative = inhibition” value was 0.595%. Consider `NC(=O)c1nnn(Cc2cc(Cl)c(C(=O)c3ccc(Cl)cc3)c(Cl)c2)c1N`, for which the Potency is 26.8 µM (active). Consider `Cc1csc(-c2nnc(Nc3ccc(Oc4ncccc4-c4ccnc(N)n4)cc3)c3ccccc23)c1`, for which the “activity change, negative = inhibition” value was -2.47%. For `CC1(COc2ccc3c(c2)ncn3-c2ccc3cccc(N4CCC(N)CC4)c3n2)COC1`, the Potency was 15.1 µM (active).

Take `CN1CCc2c(n(Cc3ccc(C(=O)NO)cc3)c3ccccc23)C1`: the Potency is 6.74 µM (active). On the same count and under the same terms, the same measure for `Nc1ncnc2c1c(-c1cccc(OCc3ccccc3)c1)cn2C1CC(CN2CCC2)C1` (stereo not given): 12 µM (active); for `Cc1cccc(Nc2nc(N[C@@H]3CCCC[C@H]3N)ncc2C(N)=O)c1`: 15.1 µM (active).

Values taken from PubChem BioAssay (NCATS).
